In the supplement of paper PMC11172423:
A number with no mark means an inactive call.

These compounds were tested on Madurella mycetomatis MM55 (assay: growth relative to untreated control; higher = less inhibition, active = 20 or less). Settings: 100 µM.
Procedure, shortened: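 Compound at 100 or 25 µM was applied for 7 days at 37 °C to hyphal fragments of M. mycetomatis MM55 or F. senegalensis CBS197.79 in 96-well plates. Fragments were suspended in colourless RPMI 1640 with L-glutamine and MOPS at 68–72% transmission at 660 nm, and viability was read with MTS (2 h, 490 nm) or resazurin (600 nm). Growth is reported as blank-corrected metabolic activity relative to the blank-corrected untreated growth control.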

| SMILES | growth |
| --- | --- |
| COc1ccc(-n2nc(C)c3c2NC(=O)CC3c2ccccc2OCc2ccc(F)cc2)cc1 (configuration not stated) | 52.4% |
| CCC(C)n1ncn(-c2ccc(N3CCN(c4ccc(OCC5COC(Cn6cncn6)(c6ccc(Cl)cc6Cl)O5)cc4)CC3)cc2)c1=O (configuration not stated) | 4.46% (active) |
| CN(c1ncc2nc(Nc3cc(Cl)cc(C(F)(F)F)c3)n(C3CCNCC3)c2n1)C1CC1 | 5.99% (active) |
| COc1ccc(CCNc2nccc(-c3cc(Cl)cc(C(F)(F)F)c3)n2)cc1 | 116% |
| Cc1cc(C(=O)N2CCOc3c(cc(-c4csc5ccccc45)cc3OCCc3ccccn3)C2)n(C)n1 | 87.7% |
| FC(F)(F)c1cc(Cl)cc(Nc2nc3cnc(NC4CCOCC4)nc3n2C2CCNCC2)c1 | 5.14% (active) |
| CN(C)C1CC(NC(=O)c2ccc(Nc3nccc(-c4ccc(Cl)c(C(F)(F)F)c4)n3)cc2)C1 (configuration not stated) | 6.2% (active) |
| CCN(CC)CCNC(=O)c1ccc(NC(=O)c2cc3c(C)nn(-c4ccc(Cl)cc4)c3s2)cc1 | 108% |
| OCCN1CCN(CCCN2c3ccccc3Sc3ccc(C(F)(F)F)cc32)CC1 | 3.71% (active) |
| O=C1CN(C(=O)CCC2CCCC2)C(c2ccc(F)cc2)c2cc(Cl)ccc2N1 (configuration not stated) | 94.9% |
| CC(C)(C)c1nc(-c2cccc(NS(=O)(=O)c3c(F)cccc3F)c2F)c(-c2ccnc(N)n2)s1 | 82.4% |
| CN[C@@H]1[C@H](O)[C@H](NC)[C@H]2O[C@@]3(O)C(=O)C[C@@H](C)O[C@H]3O[C@@H]2[C@H]1O | 71.3% |
| CCC1=C(c2ccc(C)cc2)S(=O)(=O)N=C1N1CCC(C(=O)NCCN2CCCCC2C)CC1 (configuration not stated) | 81.9% |
| CCOc1ccc(-c2nc(NC(=O)Cc3cccc(OC)c3)sc2C)cc1 | 83.1% |
| O=C1NCN(c2ccccc2)C12CCN(CCCC(c1ccc(F)cc1)c1ccc(F)cc1)CC2 | 5.27% (active) |
| O=C(Nc1cccc(-c2n[nH]c3ccc(-c4n[nH]c(C5CCCN5)n4)cc23)c1)C1CC1 (configuration not stated) | 36.4% |
| CCSC1CCCCC1NCCn1c(=O)oc2cccnc21 (configuration not stated) | 93.1% |
| C[C@@H](c1nc(-c2ccc(C#N)cc2)cs1)[C@](O)(Cn1cncn1)c1ccc(F)cc1F | 5.78% (active) |
| O=C(NC1CCNCC1)c1ccc(Nc2nccc(-c3ccc(Cl)cc3)n2)cc1 | 6.07% (active) |
| CCOc1cc([C@@H](CS(C)(=O)=O)N2C(=O)c3cccc(NC(C)=O)c3C2=O)ccc1OC | 90.4% |
| Cc1nc2ccccn2c1C1(O)C(=O)Nc2c(Cl)cc(Cl)cc21 (configuration not stated) | 111% |
| Cn1cnc2c(F)c(Nc3ccc(Br)cc3Cl)c(C(=O)NOCCO)cc21 | 86.3% |
